Assay outcomes (PubChem)
Shown are actives, neighbours in structure and some others; about 19% of the full set was active somewhere.
HT1080NT lethal: kills 2HG-producing HT-1080-NT fibrosarcoma cells; Potency, µM (highest dose often 46.1 µM), inactives show at the highest dose activity, negative = less viability, usual class: cytotoxic; 1.6% of 360,000 active; HT-1080-NT fibrosarcoma viability, CellTiter-Glo ATP luminescence, 48 h;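 note: NT is the 2HG producing partner of a matched IDH1 knockdown line; potency is the fitted concentration of half-maximal effect; 0% = DMSO-treated cells and -100% = media-only wells without cells; nearly all actives have a fitted effect of over 55% in size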
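Luminescent CellTiter-Glo readout after 48 hours of compound exposure at 37 degrees C defined viability of HT-1080-NT cells. Activity was normalized to DMSO wells and cell-free media wells; concentration-response curves were fitted and assigned curve classes.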
IL-1B inflam inh: blocks inflammasome-driven IL-1 beta release; THP-1 LPS/ATP IL-1B secretion, AlphaLISA, 16 h; hits give low values; 4.7% of 360,000 active; activity change, % at 57.5 µM; in the data active = activity change below about -50%; inconclusive = mostly about -30% to -49%
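Secreted IL-1B measured by AlphaLISA bead assay after 16 h compound exposure of THP-1 cells; compounds (final up to 57.5 uM) added 1 h before LPS (250 ng/mL) and ATP (1.25 mM) stimulation; lower signal means less secretion.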
HT1080 IDH1KD tx: kills HT-1080 cells with IDH1 knockdown; HT-1080 IDH1 knockdown viability, ATP luminescence, 48 h; Potency, µM (highest dose often 46.1 µM), inactives show at the highest dose activity, negative = toxicity, hits mostly cytotoxic; 2% of 360,000 active; AID 686971;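 note: potency is the fitted concentration of half-maximal effect; 0% = DMSO wells and -100% = cell-free medium wells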
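% activity derives from luminescence (CellTiter-Glo), normalised to DMSO and no-cell wells. HT-1080-IDH1KD cells, 750/well, had 48 h compound exposure at 37 °C.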
TDP1 cell CPT: growth inhibition of DT40 Tdp1-/-;hTDP1 cells with camptothecin (screen for TDP1 inhibitors). chicken DT40 Tdp1-/-;hTDP1 cells + 20 nM CPT, ATP luminescence, 48 h. 12% of 420,000 active. Potency, µM (top dose mostly 46.2 µM), for the others: at the highest dose activity change, negative = growth inhibition, actives largely listed as inhibitors; note: potency is the fitted concentration of half-maximal effect; nearly all actives have a fitted effect of over 55% in size
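Chicken DT40 Tdp1-/- cells stably complemented with human TDP1 were seeded at 400 cells/well in medium containing 20 nM camptothecin, exposed to pin-transferred compounds, and grown at 37 °C for at least 48 hr. Viability was read as ATP luminescence.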
DT40 TDP1 no CPT: qHTS for Inhibitors of human tyrosyl-DNA phosphodiesterase 1 (TDP1): qHTS in cells in absence of CPT. 15% of 420,000 active. DT40 Tdp1-/- hTDP1 cells, no CPT, ATP luminescence, 48 h. Potency, µM (doses to about 46.2 µM), without a hit: at the top dose activity change, negative = growth inhibition, actives largely listed as inhibitors; note: potency is the fitted concentration of half-maximal effect; nearly all actives have a fitted effect of over 55% in size
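Growth of hTDP1-complemented DT40 Tdp1-knockout cells is measured by ATP luminescence after at least 48 hr compound exposure at 37 °C, with DMSO substituting for the 20 nM CPT used in the parallel screen.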
Active calls of the source: *; i = inactive; u = inconclusive; x = not tested or not shown. Unless noted, calls come from the whole dose curve; as a rule, active = well fitted curve in the direction sought with a large enough effect; inconclusive = small, poorly fitted or top-dose-only effect, or another doubt; inactive = no such curve, though single readings can be large; an effect the other way counts as inactive or inconclusive. Unless noted, % is set by controls: 0 for no effect and ±100 for the full control effect.

SMILES	HT1080NT lethal	IL-1B inflam inh	HT1080 IDH1KD tx	TDP1 cell CPT	DT40 TDP1 no CPT
CC(C)(C(N)=O)N1CCN(c2ncc(C(F)(F)F)cc2Cl)CC1	-2%	-20	u	15µM*	15µM*
Cc1ccc(Cn2c(S(=O)(=O)O)nc3ccccc32)cc1	2%	30	10%	-2%	-4%
Cc1ccc(-c2nc(NCCCN(C)C)c3ccccc3n2)cc1	u	u	u	-4%	u
CCOC(=O)c1c(-c2ccccc2)csc1NC(=O)c1cc(-c2ccc(C)c(F)c2)on1	x	x	x	4%	-4%
CCOC(=O)N1CCN(C(=O)C[C@@H]2C[C@@]3(C(=O)OC)CCCCC=C3N(Cc3ccc(Cl)cc3Cl)C2=O)CC1	-26%	x	-26%	21µM*	12µM*
O=C(NC1CCN(S(=O)(=O)c2ccc(F)cc2)CC1)c1ccc(F)cc1	8%	-54*	8%	-1%	5%
O=C(CCN1C(=O)S/C(=C\c2ccccc2)C1=O)N1CCCCC1	0%	-4	-1%	u	u
Cn1c(=O)c2sccc2n2c(CCC(=O)N3CCN(c4cccc(Cl)c4)CC3)nnc12	x	x	x	u	5.8µM*
COc1ccc(-c2nnc(NC(=O)c3cc(Cl)ccc3Cl)o2)cc1	-12%	30	-27%	16µM*	u
COc1cnc(-c2cccc(C(F)(F)F)c2)[nH]c1=O	2%	13	3%	u	-21%
O=S(=O)(c1ccccc1C(F)(F)F)N1CCN(c2nc(-c3cccs3)nc3ccccc23)CC1	x	x	x	13µM*	11µM*
COC(=O)c1c(NC(=S)NN2CCOCC2)sc2c1CCCC2	0%	-13	11%	u	15µM*
Cn1c(=O)[nH]c(=O)c2c1nc(CN1CCN(c3ccc(F)cc3)CC1)n2CCc1ccccc1	0%	37	15%	-13%	-17%
O=[N+]([O-])c1cc(NS(=O)(=O)c2ccc(Cl)nc2)ccc1Cl	u	-2	u	u	16µM*
Cc1cccc(C)c1NC(=O)C1(C)CSCC(=O)N1Cc1cccs1 (configuration not stated)	0%	-10	-1%	-29%	-16%
COc1ccc(C(O)c2nc(-c3cc(F)cc(Cl)c3)cs2)cc1 (configuration not stated)	-25%	-18	u	u	u
Cc1cc(C)c2cccc(N)c2n1	-1%	22	-11%	-5%	-5%
O=C(Nc1ccc(Br)cc1)C1CCN(C(=O)c2ccc(F)cc2)CC1	-23%	-73*	-21%	u	u
CCn1c(CNc2ccc(Cl)cc2)nnc1SCc1ccc(Cl)cc1	u	-2	u	u	18µM*
CN(C)c1ccc(/C=C(\C#N)c2nc(-c3ccc(Cl)c(Cl)c3)cs2)cc1	x	x	x	-17%	-12%
Cc1cc(C(=O)CSc2nnc(-c3cccc(F)c3)n2N)c(C)n1Cc1ccc2c(c1)OCO2	-4%	u	-16%	15µM*	23µM*
CCOC(=O)[C@]12CCC=C1N(Cc1ccc(Cl)cc1Cl)C(=O)[C@H](CC(=O)N1CCSCC1)C2	-7%	-23	-4%	23µM*	16µM*
Cc1ccc2oc(=O)c(/C=C(\O)c3ccccc3)nc2c1	-11%	14	-2%	-1%	-22%
CC1Cc2cc(S(=O)(=O)N3CCC(C(=O)N4CCCCC4)CC3)ccc2N1C(=O)C1CC1 (configuration not stated)	5%	1	0%	u	-17%
O=C1c2ccccc2C(=O)N1CC1CO1 (configuration not stated)	1%	-8	-3%	16%	9%
SMILES	HT1080NT lethal	IL-1B inflam inh	HT1080 IDH1KD tx	TDP1 cell CPT	DT40 TDP1 no CPT
Cc1cccc(NC(=O)c2nc(S(C)(=O)=O)ncc2Cl)c1	x	x	x	0.65µM*	0.92µM*
CCN(CC)S(=O)(=O)c1cc(-c2nnc(-c3ccc(Br)cc3)o2)ccc1Cl	-13%	u	-9%	12µM*	18µM*
Cc1ccc(NC(=O)CCc2nnc3ccc(N4CCC(C)CC4)nn23)nc1	7%	-53*	4%	-24%	-3%
CC(=O)Nc1ccc(C)cc1	15%	9	-1%	-5%	-6%
COC(=O)c1ccc(-n2c(C)cc(C(=O)COC(=O)C3=COCCO3)c2C)cc1	13%	11	15%	3%	u
CCOc1ccccc1NC(=O)C(NCCc1ccc(OC)cc1)c1ccccc1 (configuration not stated)	-12%	-7	-10%	23µM*	u
Cc1ccc(C(C)C)c(OCC(=O)N/N=C/c2cccn2C)c1	-4%	-7	-5%	u	15µM*
CNC(=O)C1CCN(Cc2cc3ccccc3n2Cc2cccc(C)c2)CC1	x	x	x	18µM*	16µM*
CN(C)S(=O)(=O)c1cccc(NC(=O)c2cc(-c3cccs3)nn2-c2ccccc2)c1	4%	0	2%	u	15µM*
O=C(NCCN1C(=O)S/C(=C\c2ccc(Cl)cc2)C1=O)C1=COCCO1	-12%	7	0%	-24%	-20%
Cc1cc(-c2n[nH]c(=S)n2/N=C/c2ccc(Cl)c([N+](=O)[O-])c2)n[nH]1	6.5µM*	15	4.6µM*	u	u
CCC(=O)N(C)C[C@H]1Oc2ncc(C#Cc3cccnc3)cc2C(=O)N([C@@H](C)CO)C[C@@H]1C	-4%	-5	5%	0%	-8%
COC(=O)c1ccc(-c2cc(CC3(C(=O)OC)CCN(C(=O)OC(C)(C)C)CC3)on2)cc1	13%	-12	1%	23µM*	u
CC(C)N(Cc1ccccc1)C(=O)C1CCN(c2ncnc3c2nc2n3CCCCC2)CC1	-15%	-3	-3%	u	18µM*
CN(C)C(=O)c1nc2ccc(Cl)cn2c1CN1CCCC(OCc2cccnc2)C1 (configuration not stated)	2%	-3	2%	0%	-13%
COc1ccc(OC)c(CNS(=O)(=O)c2ccc(-c3cc(C(F)(F)F)on3)s2)c1	x	x	x	8.2µM*	8.2µM*
CCOC(=O)C1CCN(S(=O)(=O)c2cn(C)c(C)n2)CC1	14%	20	12%	-15%	24%
CCS(=O)(=O)C(C)(CCl)C(=O)Nc1ccc(C(=O)OC)cc1 (configuration not stated)	15%	2	20%	-21%	u
COCCn1c(CCC(=O)Nc2ccc(C)c(Cl)c2)nc2cccnc21	x	x	x	u	-73%
